# Inconclusive results are not listed. Where a call stands in place of a potency, no number is given. The source made the active and inactive calls. Unless noted, calls come from the whole dose curve; as a rule, active = well fitted curve in the direction sought with a large enough effect in the repeat runs; inconclusive = weak or mixed curves; inactive = no such curve, though single readings can be large; an effect the other way counts as inactive or inconclusive.
# Legend:
# [1] = qHTS assay to test for compound auto fluorescence at 535 nm (green) in HEK293 cells (AID 720680)
# [2] = qHTS assay to test for compound auto fluorescence at 460 nm (blue) in HEK293 cell free culture (AID 720681)
# Summary of the method: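 Compounds were added to cell-free DMEM with 10% FBS and fluorescence read directly. The blue channel used 405 nm excitation and 460 nm emission, with triamterene as the reference fluorophore.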
# [3] = qHTS assay to test for compound auto fluorescence at 535 nm (green) in HEK293 cell free culture (AID 720682)
# Summary of the method: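 Read-out: 485/535 nm fluorescence intensity, calibrated against fluorescein. Medium only (DMEM + 10% FBS, no cells); test compound or DMSO vehicle added by pintool before plate reading.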
# [4] = qHTS assay to test for compound auto fluorescence at 590 nm (red) in HEK293 cell free culture (AID 720683)
# Summary of the method: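 Cell-free wells of DMEM with 10% FBS received compound, and intrinsic fluorescence was read at excitation/emission 540/590 nm. Values expressed as equivalence to Rose Bengal sodium.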
# [5] = qHTS assay to test for compound auto fluorescence at 590 nm (red) in HepG2 cell free culture (AID 720684)
# Summary of the method: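 Compound was pinned into wells holding MEM with 10% FBS and no cells, and red fluorescence was read at Ex/Em 540/590 nm. Signal is expressed as auto fluorescence equivalency relative to Rose Bengal sodium.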
# [6] = qHTS assay to test for compound auto fluorescence at 460 nm (blue) in HepG2 cell free culture (AID 720685)
# Summary of the method: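 Compound (23 nL) or DMSO pinned into cell-free MEM with 10% FBS; blue fluorescence read at 405/460 nm excitation/emission, expressed as auto-fluorescence equivalency to triamterene.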
# [7] = qHTS assay to test for compound auto fluorescence at 535 nm (green) in HepG2 cell free culture (AID 720686)
# [8] = qHTS assay to test for compound auto fluorescence at 460 nm (blue) in HepG2 cells (AID 720687)
# Summary of the method: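 HepG2 cells in MEM with 10% FBS, attached overnight at 37 C, were exposed to compound or DMSO for 1 hr at 37 C, 5% CO2. Blue fluorescence was read at 405/460 nm, with triamterene as reference fluorophore.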
# [9] = target: Glucocorticoid receptor (Homo sapiens) (UniProt P04150); test: qHTS assay to identify small molecule agonists of the glucocorticoid receptor (GR) signaling pathway (AID 720691; active = well fitted activation curve with a large enough effect in the signal ratio in the repeat runs, not every such curve was filed as active; the % refers to the signal ratio); conditions: GR-bla HeLa, beta-lactamase reporter ratio, 18 h; activation: at 62.4 µM (top of the series)
# Summary of the method: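 Reporter read-out: fluorescence intensity following 2 h room-temperature LiveBLAzer B/G FRET substrate loading. Prior step: GR-bla HeLa cells held 4 h, then treated 18 h at 37 C.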
# [10] = target: Glucocorticoid receptor (Homo sapiens) (UniProt P04150); test: qHTS assay to identify small molecule antagonists of the glucocorticoid receptor (GR) signaling pathway (AID 720692; active = well fitted inhibition curve with a large enough effect in the signal ratio in the repeat runs, not every such curve was filed as active; the % refers to the signal ratio)
# Summary of the method: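 Dexamethasone (5 nM final) stimulated a stably integrated GRE-beta-lactamase reporter in HeLa cells during 18 h co-incubation with compounds; signal was quantified as fluorescence intensity of B/G FRET substrate after 2 h.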
# [11] = qHTS assay to identify small molecule antagonists of the glucocorticoid receptor (GR) signaling pathway - cell viability counter screen (AID 720693); note: nearly all actives have a fitted effect of over 55% in size
# [12] = qHTS assay for identifying genotoxic compounds that show differential cytotoxicity against isogenic chicken DT40 cell lines with known DNA damage response pathways - wild type cell line (AID 743012); note: nearly all actives have a fitted effect of over 60% in size; note: potency is the fitted concentration of half-maximal effect
# Summary of the method: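 Using parental DT40 (300 cells/well), compounds delivered in DMSO incubate 40 h at 37 C/5% CO2. CellTiter-Glo reagent then stands 30 min at room temperature, and luminescence gives cell viability.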
# [13] = qHTS assay for identifying genotoxic compounds that show differential cytotoxicity against isogenic chicken DT40 cell lines with known DNA damage response pathways - Rev3 mutant cell line (AID 743014); note: nearly all actives have a fitted effect of over 55% in size; note: potency is the fitted concentration of half-maximal effect
# [14] = qHTS assay for identifying genotoxic compounds that show differential cytotoxicity against isogenic chicken DT40 cell lines with known DNA damage response pathways - Rad54/Ku70 mutant cell line (AID 743015); note: nearly all actives have a fitted effect of over 60% in size; note: potency is the fitted concentration of half-maximal effect
# [15] = qHTS assay to identify small molecule antagonists of the androgen receptor (AR) signaling pathway - cell viability counter screen (AID 743033; note: nearly all actives have a fitted effect of over 45% in size)
# [16] = qHTS assay to identify small molecule antagonists of the androgen receptor (AR) signaling pathway using the MDA cell line - cell viability counter screen (AID 743041; note: nearly all actives have a fitted effect of over 45% in size)
# Summary of the method: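 MDA-kb2 AR-luc cells (MMTV-luciferase, AR/GR responsive) treated with compounds plus R1881 agonist for 16 h at 37C. CellTiter-Fluor added at 15.5 h; fluorescence read after 30 min in the same wells.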
# [17] = target: Androgen receptor (Homo sapiens) (UniProt P10275); test: qHTS assay to identify small molecule antagonists of the androgen receptor (AR) signaling pathway (AID 743035; active = well fitted inhibition curve with a large enough effect in the signal ratio in the repeat runs, not every such curve was filed as active; the % refers to the signal ratio)
# Summary of the method: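 Using qHTS, AR-UAS-bla GripTite HEK293 cells received compound, then R1881, and were cultured 16 h at 37C/5% CO2 before a 2 h room-temperature LiveBLAzer B/G FRET substrate step and fluorescence measurement.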
# [18] = target: Androgen receptor (Homo sapiens) (UniProt P10275); test: qHTS assay to identify small molecule agonists of the androgen receptor (AR) signaling pathway (AID 743036; active = well fitted activation curve with a large enough effect in the signal ratio in the repeat runs, with a control signal flat, not every such curve was filed as active; the % refers to the signal ratio)
# Summary of the method: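 HEK293 cells stably carrying a UAS-driven beta-lactamase reporter (GeneBLAzer AR-UAS-bla-GripTite) were plated at 2,000 cells/well, rested 4 h at 37C, then exposed to compounds in DMSO for 16 h. LiveBLAzer B/G FRET substrate was added for 2 h at room temperature; fluorescence read.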
# [19] = target: Androgen receptor (Homo sapiens) (UniProt P10275); test: qHTS assay to identify small molecule agonists of the androgen receptor (AR) signaling pathway using the MDA cell line (AID 743040; note: nearly all actives have a fitted effect of over 20% in size)
# Summary of the method: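 MDA-kb2 breast carcinoma cells carrying MMTV-luciferase (responsive to AR and GR), plated 5 h then treated 16 h with compounds at 37C, 0% CO2. Read-out was ONE-Glo luminescence after 30 min at room temperature.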
# [20] = target: Androgen receptor (Homo sapiens) (UniProt P10275); test: qHTS assay to identify small molecule antagonists of the androgen receptor (AR) signaling pathway using the MDA cell line (AID 743042; note: nearly all actives have a fitted effect of over 55% in size)
# Summary of the method: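 MDA-kb2 breast carcinoma cells carrying MMTV-luciferase (AR/GR responsive) were co-treated with compounds and the agonist R1881 for 16 h at 37C. Inhibition read as ONE-Glo luminescence; CellTiter-Fluor fluorescence measured in parallel for cytotoxicity.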
# Sequence of Glucocorticoid receptor (Homo sapiens) (P04150 whole entry, looked up): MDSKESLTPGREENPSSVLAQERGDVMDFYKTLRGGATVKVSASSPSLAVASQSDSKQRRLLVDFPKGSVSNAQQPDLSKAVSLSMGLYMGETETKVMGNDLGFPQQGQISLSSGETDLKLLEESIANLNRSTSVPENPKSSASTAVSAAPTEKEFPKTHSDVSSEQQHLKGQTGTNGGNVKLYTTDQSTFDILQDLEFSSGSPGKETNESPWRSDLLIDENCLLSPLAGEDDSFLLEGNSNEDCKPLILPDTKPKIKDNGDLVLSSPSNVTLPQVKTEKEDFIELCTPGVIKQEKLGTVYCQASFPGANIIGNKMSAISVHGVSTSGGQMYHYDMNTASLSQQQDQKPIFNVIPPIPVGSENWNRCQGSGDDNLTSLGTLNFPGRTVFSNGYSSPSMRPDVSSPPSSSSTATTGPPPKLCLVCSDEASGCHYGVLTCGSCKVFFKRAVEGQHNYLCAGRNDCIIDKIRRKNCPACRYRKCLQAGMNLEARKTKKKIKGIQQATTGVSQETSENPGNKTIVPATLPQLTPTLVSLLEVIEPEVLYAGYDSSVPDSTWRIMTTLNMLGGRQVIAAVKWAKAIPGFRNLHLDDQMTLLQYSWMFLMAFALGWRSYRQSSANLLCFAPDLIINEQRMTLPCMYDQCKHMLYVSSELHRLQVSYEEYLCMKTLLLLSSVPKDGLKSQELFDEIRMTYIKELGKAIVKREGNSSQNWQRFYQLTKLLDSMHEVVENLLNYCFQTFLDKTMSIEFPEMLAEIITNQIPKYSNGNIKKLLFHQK
# Sequence of Androgen receptor (Homo sapiens) (P10275 whole entry, looked up): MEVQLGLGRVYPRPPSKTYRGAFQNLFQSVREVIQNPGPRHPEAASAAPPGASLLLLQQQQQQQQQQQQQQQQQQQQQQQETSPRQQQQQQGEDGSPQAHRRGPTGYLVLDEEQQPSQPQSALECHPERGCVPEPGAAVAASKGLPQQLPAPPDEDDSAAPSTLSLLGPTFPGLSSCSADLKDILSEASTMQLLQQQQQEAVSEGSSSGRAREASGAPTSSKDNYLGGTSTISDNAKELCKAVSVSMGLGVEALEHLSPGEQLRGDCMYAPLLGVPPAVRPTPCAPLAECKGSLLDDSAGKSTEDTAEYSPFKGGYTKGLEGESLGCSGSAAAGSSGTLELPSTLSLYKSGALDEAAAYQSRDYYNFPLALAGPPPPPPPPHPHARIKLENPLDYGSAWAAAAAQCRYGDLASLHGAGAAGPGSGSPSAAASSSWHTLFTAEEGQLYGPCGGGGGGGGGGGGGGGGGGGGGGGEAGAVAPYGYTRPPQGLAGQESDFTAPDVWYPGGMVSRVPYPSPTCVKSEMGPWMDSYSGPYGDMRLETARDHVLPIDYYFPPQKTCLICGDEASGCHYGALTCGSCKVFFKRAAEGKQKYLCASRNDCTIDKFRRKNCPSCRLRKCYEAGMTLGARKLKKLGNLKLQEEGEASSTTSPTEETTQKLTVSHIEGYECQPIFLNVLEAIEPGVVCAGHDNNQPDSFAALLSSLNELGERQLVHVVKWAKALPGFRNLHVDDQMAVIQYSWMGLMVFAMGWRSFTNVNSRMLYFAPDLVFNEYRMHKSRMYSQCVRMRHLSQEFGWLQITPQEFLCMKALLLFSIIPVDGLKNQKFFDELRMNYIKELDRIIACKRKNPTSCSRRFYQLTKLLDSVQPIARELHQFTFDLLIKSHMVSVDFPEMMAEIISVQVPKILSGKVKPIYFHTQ
SMILES,Potency [1],Potency [2],Potency [3],Potency [4],Potency [5],outcome [6],Potency [7],outcome [8],Potency [9],Potency [10],Potency [11],Potency [12],Potency [13],Potency [14],Potency [15],Potency [16],Potency [17],Potency [18],Potency [19],Potency [20]
CCNC(=O)[C@@H]1CCCN1C(=O)[C@H](CCCN=C(N)N)NC(=O)[C@H](CC(C)C)NC(=O)[C@@H](CC(C)C)NC(=O)[C@H](Cc1ccc(O)cc1)NC(=O)[C@H](CO)NC(=O)[C@H](Cc1c[nH]c2ccccc12)NC(=O)[C@H](Cc1cnc[nH]1)NC(=O)[C@@H]1CCC(=O)N1,inactive,inactive,inactive,inactive,inactive,inactive,inactive,inactive,inactive,inactive,inactive,inactive,inactive,inactive,inactive,inactive,,,,
Cc1ccccc1,inactive,inactive,inactive,inactive,inactive,inactive,inactive,inactive,,,,,,,,,,,,
CO[C@H]1[C@@H](O)[C@H](N)[C@@H](O[C@H]2O[C@H]([C@H](C)N)CC[C@H]2N)[C@H](O)[C@@H]1N(C)C(=O)CN,inactive,inactive,inactive,inactive,inactive,inactive,inactive,inactive,inactive,inactive,inactive,inactive,inactive,inactive,inactive,inactive,,,,
CCC(C)(C)OC(=O)N[C@@H](Cc1c[nH]c2ccccc12)C(=O)N[C@@H](CCSC)C(=O)N[C@@H](CC(=O)O)C(=O)N[C@@H](Cc1ccccc1)C(N)=O,inactive,inactive,inactive,inactive,inactive,inactive,inactive,inactive,inactive,inactive,inactive,inactive,inactive,inactive,inactive,inactive,,,,
CCOC(=O)[C@@H](N)CS,inactive,inactive,inactive,inactive,inactive,inactive,inactive,inactive,inactive,inactive,inactive,inactive,inactive,inactive,inactive,,,,,
OC[C@H]1O[C@@H](n2cnc3c2NC=NC[C@H]3O)C[C@@H]1O,inactive,inactive,inactive,inactive,inactive,inactive,inactive,inactive,inactive,inactive,inactive,inactive,inactive,inactive,inactive,inactive,,,,
COc1ccc2cc([C@H](C)CO)ccc2c1,inactive,inactive,inactive,inactive,inactive,inactive,inactive,inactive,inactive,inactive,inactive,inactive,inactive,inactive,inactive,inactive,,,,
CCOC(=O)COc1ccc2c(C)c(CCN(CC)CC)c(=O)oc2c1,inactive,inactive,inactive,inactive,inactive,inactive,inactive,inactive,inactive,inactive,inactive,inactive,inactive,inactive,inactive,inactive,inactive,inactive,inactive,inactive
CNC(C)[C@@H]1CC[C@@H](N)[C@@H](O[C@H]2[C@H](O)[C@@H](O[C@H]3OC[C@](C)(O)[C@H](NC)[C@H]3O)[C@H](N)C[C@@H]2N)O1 (some centres not stated),inactive,inactive,inactive,inactive,inactive,inactive,inactive,inactive,,,,,,,,,,,,
COC(=O)[C@@H](N)CS,inactive,inactive,inactive,inactive,inactive,inactive,inactive,inactive,inactive,inactive,inactive,inactive,inactive,inactive,inactive,inactive,,,,
CCOC(=O)[C@H](CCc1ccccc1)N[C@@H](C)C(=O)N1CC2(C[C@H]1C(=O)O)SCCS2,inactive,inactive,inactive,inactive,inactive,inactive,inactive,inactive,inactive,inactive,inactive,inactive,inactive,inactive,inactive,inactive,,,,
OCC(O)CO,inactive,inactive,inactive,inactive,inactive,inactive,inactive,inactive,,,,,,,,,,,,
O=P(O)(O)OC(Cn1cncn1)(Cn1cncn1)c1ccc(F)cc1F,inactive,inactive,inactive,inactive,inactive,inactive,inactive,inactive,inactive,inactive,inactive,inactive,inactive,inactive,inactive,inactive,inactive,,inactive,inactive
CN1CCN(C2=Nc3ccccc3Cc3ccccc32)CC1,inactive,inactive,inactive,inactive,inactive,inactive,inactive,inactive,inactive,inactive,inactive,26.6 µM (active),23.7 µM (active),29.8 µM (active),inactive,inactive,,,,
CC(C)(C)NCC(O)c1ccc(O)c(CO)n1 (configuration not stated),inactive,inactive,inactive,inactive,inactive,inactive,inactive,inactive,inactive,inactive,inactive,inactive,inactive,inactive,inactive,inactive,,,,

# Reference: PubChem BioAssay (Tox21)
